Results on 35 compounds are retold here after ChEMBL document CHEMBL3433997, “St. Jude Leishmania screening dataset” (2016).

SMILES strings stand for the structures.

Holding throughout (type): functional
Experiment [1] addresses Solute carrier family 2, facilitated glucose transporter member 1 (Homo sapiens) (UniProt P11166). In words: ST_JUDE_LEISH: Cytotoxicity at 2uM final concentration against transgenic Leishmania Mexicana promastigotes LmGLUT1 that are glucose transport deficient and complemented with the human glucose transporter GLUT1. Activity is measured by DNA content using SYBR green in vitro.

The target in experiment [2] is Hexose transporter 1 (Plasmodium falciparum) (UniProt O97467). The experiment in a line: ST_JUDE_LEISH: Cytotoxicity at 2uM final concentration against transgenic Leishmania Mexicana promastigotes LmPfHT that are glucose transport deficient and complemented with the Plasmodium falciparum hexose transporter. Activity is measured by DNA content using SYBR green in vitro.

Experiment [3] addresses Glucose transporter (Leishmania mexicana) (UniProt O61059). The experiment in a line: ST_JUDE_LEISH: Cytotoxicity at 2uM final concentration against transgenic Leishmania Mexicana promastigotes LmGT2 that are glucose transport deficient and complemented with the L. Mexicana glucose transporter 2. Activity is measured by DNA content using SYBR green in vitro.

Chain of Solute carrier family 2, facilitated glucose transporter member 1 (Homo sapiens) (P11166 whole entry): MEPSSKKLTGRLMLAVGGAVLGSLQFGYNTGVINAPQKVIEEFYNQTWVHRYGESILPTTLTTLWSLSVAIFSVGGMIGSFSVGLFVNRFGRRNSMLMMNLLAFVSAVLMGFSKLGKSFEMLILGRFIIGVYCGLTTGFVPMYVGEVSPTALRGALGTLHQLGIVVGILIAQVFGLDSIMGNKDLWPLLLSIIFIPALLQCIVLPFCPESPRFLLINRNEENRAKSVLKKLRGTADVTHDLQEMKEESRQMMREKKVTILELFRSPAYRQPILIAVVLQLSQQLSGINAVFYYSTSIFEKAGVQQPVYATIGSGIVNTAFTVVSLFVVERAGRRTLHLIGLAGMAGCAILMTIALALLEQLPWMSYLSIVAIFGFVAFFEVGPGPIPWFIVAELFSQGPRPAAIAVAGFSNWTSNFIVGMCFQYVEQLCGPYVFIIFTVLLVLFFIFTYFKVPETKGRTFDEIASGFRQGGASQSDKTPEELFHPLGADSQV

With `CCc1cn2c3c(cc(C(=O)N[C@@H](Cc4cc(F)cc(F)c4)[C@H](O)CNC4CC4)cc13)N(C)S(=O)(=O)CC2`, the figures for the inhibition in experiment [1], in experiment [2] and in experiment [3] were 3.44%, 2.48% and 3.48%, respectively.

In the case of `CC(=O)c1ccc(Nc2c(C(N)=O)cnc3cc(-c4c(C)noc4C)ccc23)cc1`, the inhibition came to 8.14% in experiment [1], 6.39% in experiment [2] and 5.76% in experiment [3].

Consider `Clc1ccc(Cn2nc(Br)nc2Br)c(Cl)c1`, for which the inhibition in experiment [1] was -0.61%; in experiment [2] it was -1.03%; in experiment [3], -4.56%.

As to `O=S(=O)(Nc1cc2c(cc1OCc1ccccc1)CCN(C1CCC1)CC2)c1ccc(-c2ccc(Cl)cc2)cc1`, the results for the inhibition in experiment [1], in experiment [2] and in experiment [3] were 1.72%, 2.61% and -1.11%, respectively.

As for `O=c1nc(NCCCCCN2CCC(c3c[nH]c4ccccc34)CC2)[nH]cc1Cc1ccc(Cl)c(Cl)c1`, the inhibition in experiment [1] came to 2.65%; in experiment [2] it was 2.12%; in experiment [3] it was 2.08%.

As for `COc1cccc(C(C)(C)NC[C@@H](O)[C@H](Cc2ccccc2)NC(=O)c2cc(C3CCCC3)cc(N3CCCCS3(=O)=O)c2F)c1`, the inhibition in experiment [1] turned out to be 0.16%; in experiment [2], 2.15%; in experiment [3], 1.09%.

Turning to `O=C(NCC1CCC(C(=O)NCc2cccc3ccccc23)CC1)c1ccc(O)c(-c2ccc(Cl)c(Cl)c2)c1` (stereo not given), the inhibition was found to be 5.23% in experiment [1], 3.37% in experiment [2] and 4.73% in experiment [3].

Consider `CN1CCC(C(=O)Nc2cccc(-c3ccc(-c4nc5cc(C(F)(F)F)ccc5[nH]4)cc3)c2)CC1`, for which the inhibition in experiment [1] was 4.82%; in experiment [2], 2.75%; in experiment [3] it was 3.82%.

As to `CC(C)(CNC(=O)C1CCN(CC2CCCCC2)CC1)c1nc(-c2ccc(Cl)c(O)c2)c(-c2ccncc2)[nH]1`, the values for the inhibition in experiment [1], in experiment [2] and in experiment [3] were 1.84%, 0.23% and 2.71%, respectively.

In the case of `N=C(NCCc1c[nH]c2ccccc12)NCc1ccccc1Cl`, the inhibition in experiment [1] was -1.93%; in experiment [2], -1.07%; in experiment [3] it was -1.16%.

For `Cc1ccc2[nH]c(Nc3ccc(Nc4nc5cc(C)ccc5[nH]4)c(C)c3)nc2c1`, the inhibition came out at 0.87% in experiment [1], 2.18% in experiment [2] and 0.88% in experiment [3].

Consider `Cc1cccc2nc(-c3ccc(-c4ccc(CNCc5ccc(CN)cc5)cc4)s3)[nH]c12`, for which the inhibition stood at 5.43% in experiment [1], 8.51% in experiment [2] and 0.48% in experiment [3].

Consider `C[C@H]1CN(Cc2cccc(-c3cc(CNC(=O)c4cccc(C(=O)c5ccc(Cl)c(Cl)c5)c4)ccc3F)c2)CCN1`, for which the inhibition in experiment [1] was found to be 1.24%; in experiment [2], 2.34%; in experiment [3], 1.43%.

In the case of `Nc1ncc(-c2cn[nH]c2)cc1-c1nc2ccc(Cl)cc2[nH]1`, the inhibition is 2.56% in experiment [1], 3.75% in experiment [2] and 3.89% in experiment [3].

For `COc1ccc(S(=O)(=O)NCCCC2CCN(CCCCCNC(=O)C=Cc3ccc(Cl)c(Cl)c3)CC2)cc1`, the inhibition in experiment [1] came to 0.69%; in experiment [2], 0.8%; in experiment [3], 3.65%.

In the case of `O=C(Nc1ccc(C(=O)N2CCN(CCN3CCN(c4cccc(C(F)(F)F)c4)CC3)CC2)cc1)c1cc(Cl)cc(Cl)c1`, the inhibition in experiment [1] came out at 3.84%; in experiment [2], 0.79%; in experiment [3] it was 2.52%.

Turning to `O=C(Cn1cc(C(F)(F)F)cc(Cl)c1=O)N1CCN(S(=O)(=O)c2ccc(Cl)cc2)CC1`, the figures for the inhibition in experiment [1], in experiment [2] and in experiment [3] were 2.2%, 1.76% and -0.25%, respectively.

For the compound `O=C(CCC1CCCC1)N(Cc1ccc(-c2ccc(CNCCc3ccccc3)cc2)cc1)C1CCCNC1` (stereo not given), the inhibition is -0.19% in experiment [1], 1.6% in experiment [2] and 0.14% in experiment [3].

On to `CS(=O)(=O)CCNCc1nc(-c2ccc3c(=O)[nH]cnc3c2)cs1`, for which the inhibition in experiment [1] was determined as 18.2%; in experiment [2], 48%; in experiment [3], 31.5%.

For the compound `CCc1ccc(-n2cc(C(=O)c3cc(Br)ccc3O)cc(C#N)c2=O)cc1`, the inhibition in experiment [1] came out at 3.35%; in experiment [2] it was 3.08%; in experiment [3], 2.28%.

`FC(F)(F)c1ccc2[nH]ccc(=NN=Cc3cccnc3)c2c1`: the figures for the inhibition in experiment [1], in experiment [2] and in experiment [3] were 1.46%, 1.75% and 5.22%, respectively.

Take `O=C(/C=C/c1ccc(Cl)c(Cl)c1)NCCCCCN1CCC(C(=O)Nc2ccc3c(c2)OCO3)CC1`: the inhibition in experiment [1] amounted to 6.29%; in experiment [2], 5.08%; in experiment [3] it was 5.17%.

`Nc1nc(N)c2c(ccc3c2cnn3S(=O)(=O)N2CCCC2)n1`: the figures for the inhibition in experiment [1], in experiment [2] and in experiment [3] were -1.43%, 0.03% and -2.01%, respectively.

Regarding `CCN(CC)CCCC(C)Nc1ccnc2cc(C#N)ccc12` (stereo not given), the inhibition in experiment [1] was -0.82%; in experiment [2], -2.04%; in experiment [3], -3.31%.

In the case of `COc1ccc2nccc([C@@H](O)CN3CCC(NCCOc4ccc(F)cc4[N+](=O)[O-])CC3)c2c1`, the results for the inhibition in experiment [1], in experiment [2] and in experiment [3] were -1.59%, -1% and 1.61%, respectively.

Turning to `COc1cccc(CN2CCC(C(=O)Nc3ccc(-c4nc5ccccc5[nH]4)cc3)CC2)c1`, the inhibition turned out to be 23.8% in experiment [1], 32.9% in experiment [2] and 20.6% in experiment [3].

For `CC(CN(C)C)C(=O)Nc1cccc(-c2ccc(-c3nc4cc(C(F)(F)F)ccc4[nH]3)cc2)c1` (stereo not given), the inhibition was found to be 11% in experiment [1], 9.17% in experiment [2] and 4.86% in experiment [3].

For `Nc1nc(N)c2c(ccc3c2ccn3C2C=CCCC2)n1` (stereo not given), the inhibition in experiment [1] is 56.1%; in experiment [2], 71.8%; in experiment [3], 34.4%.

Turning to `c1cc(CN2CCCCC2)cc(-c2cccc(-c3nc4ccccc4[nH]3)c2)c1`, the inhibition is 1.27% in experiment [1], 2.94% in experiment [2] and -0.15% in experiment [3].

On to `NCc1ccc(CNCc2cccc(-c3ccc(-c4nc5cc(C(F)(F)F)ccc5[nH]4)cc3)c2)cc1`, for which the inhibition was determined as 2.92% in experiment [1], 1.34% in experiment [2] and 0.8% in experiment [3].

`COc1ccc2nccc([C@@H](O)CN3CCC(NCc4ccc5cccc(O)c5n4)CC3)c2n1`: the inhibition in experiment [1] came to 5.63%; in experiment [2], 11.5%; in experiment [3], 0.77%.

In the case of `COc1ccc(C2C(C(=O)OC3CCCC3)=C(C)NC3=C2C(=O)CCC3)cc1Br` (stereo not given), the inhibition in experiment [1] is 1.02%; in experiment [2], -0.27%; in experiment [3], 0.31%.

With `CN1CCC(Oc2ccc(CN3CC[C@H](NC(=O)c4ccc(F)c(F)c4)C3)c3ccccc23)C1` (stereo not given in full), the inhibition in experiment [1] came to 1.65%; in experiment [2] it was 1%; in experiment [3], 2.7%.

Consider `CCN(CCCN1CCCCC1)c1cc(C)nc(Nc2ccc(C)cc2Cl)n1`, for which the inhibition is 9.81% in experiment [1], 7.68% in experiment [2] and 7.34% in experiment [3].

As to `CCc1c[nH]c2c(N3CCCC3=O)cc(C(=O)N[C@@H](Cc3ccccc3)[C@H](O)CNC(C)(C)CCCC(C)C)cc12`, the inhibition in experiment [1] was found to be 12.2%; in experiment [2] it was 9.72%; in experiment [3] it was 8.72%.

One may read the inhibition as the change of the read-out against control, counted positive when it falls.
